# Compound activity as filed in PubChem.
# Rows were chosen to be rich in hits. Some 3.1% of all compounds tested hit in one or more screens of this group.
# SKOV3 invasion: blocks SKOV3ip1 adhesion and invasion in omental model | SKOV3ip1-GFP adhesion/invasion on 3D omental model, fluorescence | Potency, µM (series often up to 45.8 µM), for inactives: at the highest dose activity change, negative = inhibition, hits mostly inhibitors | 0.1% of 46,000 active;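 further: plate controls were DMSO wells for no effect and tomatine positive control wells for full effect; nearly all actives have a fitted effect of over 65% in size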
#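 A 3D layer of primary human omental fibroblasts, mesothelial cells, fibronectin and collagen I, grown 48 hr, received SKOV3ip1-GFP cells in serum-free medium plus compounds at 0.36-46 umol/L. After 2 hr RT and 16 hr 37 C, fixed adherent GFP cells were counted; normalized to DMSO and tomatine.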
# p53null 39C tox: p53 null cell cytotoxicity, nonpermissive temperature; H1299 p53-null (neo) cells, 39C, ATPlite viability, 24 h; Potency, µM (top dose mostly 46.1 µM), inactives show at the highest dose activity, negative = cell killing, usual class: cytotoxic; AID 904; 0.97% of 55,000 active;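 further: 0% = DMSO only and -100% = full killing by 100 µM tamoxifen; nearly all actives have a fitted effect of over 50% in size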
#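 ATP-luminescence viability readout (ATPlite, 20 min RT) after 24 hr compound treatment at 39C of H1299-neo or H1299-p53A138V cells; titration up to 46 uM; normalized to DMSO and 100 uM tamoxifen; Hill-fit AC50.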
# S16 F2sN tox: S16 Schwann cell cytotoxicity; 0.48% of 43,000 active; AID 1508642; Potency, µM (highest dose often 57.5 µM), without a hit: at the top dose activity change, negative = cytotoxicity, most hits filed as cytotoxic; S16 Pmp22-F2sN Schwann cells viability, CellTiter-Glo, 24 h; further: nearly all actives have a fitted effect of over 65% in size
#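 Seed 500-1,000 S16 Pmp22-F2sN cells per well in phenol-red-free DMEM with 10% heat-inactivated FBS; pin-add 23 nL compound; incubate 24 h at 37C; add CellTiter-Glo, wait 15 min protected from light; read luminescence.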
# PMP22 txn prim: modulates PMP22 transcription in S16 Schwann cells. S16 Pmp22-F2sN Schwann cells (luciferase reporters placed in the Pmp22 gene), FLuc/NLuc coincidence luminescence, 24 h. Potency, µM (titrated, usually from 57.5 µM), for the others: top-dose activity change, negative = inhibition, most hits filed as inhibitors. 2% of 43,000 active. AID 1508649; active means clear falling dose curves in both reporters; inconclusive means both reporters move, but less clearly or upward; inactive means either reporter flat; the % is the NLuc reporter signal
#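 S16 Schwann cells carrying FLuc/NLuc coincidence reporter in the Pmp22 3' UTR treated with compound 24 h at 37C; FLuc then NLuc luminescence read sequentially by dual-luciferase reagents.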
# mTORC1 inh: mTORC1 pathway inhibition measured by phospho-rpS6 | 0.78% of 44,000 active | Tsc2-/- p53-/- MEF, phospho-rpS6 immunofluorescence/PI, 24 h | Potency, µM (highest dose often 38.3 µM), for the others: at the top dose activity change, negative = inhibition, hits mostly inhibitors | AID 493208;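 further: plate controls were DMSO for no effect and rapamycin for full effect; nearly all actives have a fitted effect of over 50% in size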
#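 Readout is phospho-S6 Alexa 488 signal normalized to PI per well, reported as % active cells with thresholds set from rapamycin (7.5 nM) and DMSO controls. Cells: Tsc2-/-, p53-/- MEFs, 24 hrs compound at 37 C; PI cell number serves as viability.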
# p53null 32C tox: p53 null cell cytotoxicity, permissive temperature | H1299-neo p53 null cells, ATP luminescence, 24 h, 32C | Potency, µM (highest dose often 46.1 µM), without a hit: at the top dose activity change, negative = cytotoxicity, actives largely listed as cytotoxic | 0.62% of 55,000 active | AID 903;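 further: 0% = DMSO only and -100% = full killing by 100 µM tamoxifen; nearly all actives have a fitted effect of over 55% in size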
#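 AC50 values derive from Hill modelling of qHTS concentration-response data (up to 46 uM) in H1299-neo cells. Cells were treated 24 h at 32C following overnight attachment at 37C; viability was read as cellular ATP.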
# An asterisk follows results filed as active; i = inactive; ? = inconclusive; . = no result given; [ ] = another dose, or the depositor's remark. Unless noted, the call rests on the fitted dose curve; in most records, active means well fitted curve in the direction sought with a large enough effect; inconclusive means small, poorly fitted or top-dose-only effect, or another doubt; inactive means no such curve, though single readings can be large; an effect the other way counts as inactive or inconclusive. Unless noted, on the % scale 0 is the no-effect control and ±100 the full control effect; potency means the concentration at half of the fitted maximal effect.
SMILES,SKOV3 invasion,p53null 39C tox,S16 F2sN tox,PMP22 txn prim,mTORC1 inh,p53null 32C tox
O=S(=O)(c1ccccc1)c1nc(-c2cccs2)oc1N1CCCCC1,i,-9%,-19%,?,-6%,-1%
C#Cc1cccc(Nc2ncnc3cc(OCCOC)c(OCCO)cc23)c1,5%,.,.,.,.,.
Cc1nc(-c2ccc(OCC(C)C)c(C#N)c2)sc1C(=O)O,-5%,.,.,.,.,.
CCc1nn(CC(=O)Nc2ccc(NC(C)=O)cc2)c(=O)c2cc3sccc3n12,i,-15%,-14%,-9%,1%,6%
Nc1ccc2nc(-c3ccc(O)cc3)sc2c1,0%,1.3µM*,-29%,?,-7%,2.5µM*
CCCCN(C)CC(O)Cn1cc(/C=C/C(=O)c2ccc(OCC)cc2)c2ccccc21 (configuration not stated),?,5µM*,?,?,?,?
Clc1ccc(-c2cn3cc(Cc4ccccc4)sc3n2)cc1,5%,16µM*,23%,10%,-4%,?
Cc1ccc(-c2cc(C(=O)N3CCN(c4ccccc4)CC3)c3ccccc3n2)cc1C,-21%,?,-18%,?,?,13µM*
O=C(NCc1ccccc1)c1cc2sccc2n1Cc1ccc(Cl)cc1,i,15%,15%,-22%,-10%,-9%
CSc1ccc(CCNc2ncnc3onc(C)c23)cc1,4%,-14%,?,2.2µM*,1%,-8%
Cc1cccc(NC(=O)CSc2ncc(-c3ccc(Br)cc3)[nH]2)c1,-5%,20µM*,-16%,-7%,-27%,-3%
COc1ccc(-c2nc3ccccc3n2Cc2ccc(Cl)cc2)cc1,1%,4µM*,18%,-19%,-5%,56%
COc1ccc(C(=O)CC2(O)C(=O)N(Cc3ccccc3Cl)c3ccccc32)cc1 (configuration not stated),i,9%,-24%,?,?,26%
CCCCn1c(=O)c2oc3ccccc3c2n(CC(=O)Nc2cc(C)ccc2C)c1=O,-1%,-1%,0%,?,-5%,0%
CCOC(=O)c1ccc(N2C(=O)c3n[nH]c(C)c3C2c2ccc(CC)cc2)cc1 (configuration not stated),i,10%,25%,0%,7%,8%
CCN(CC)CCNC(=O)Nc1ccc2c(c1)N(Cc1ccccc1)C(=O)c1ccccc1S2,?,18µM*,?,?,?,13%
CCN1CCC(N(Cc2ccc(F)cc2)C(=O)Nc2ccc(C)c(F)c2)CC1,-19%,?,8%,17%,16µM*,-14%
Cc1ccc(NC(=O)N2CCc3ccccc32)cc1,.,5µM*,.,.,.,5.6µM*
CO[C@H]1C[C@@H]2CC[C@@H](C)[C@@](O)(O2)C(=O)C(=O)N2CCCC[C@@H]2C(=O)O[C@H]([C@H](C)C[C@@H]2CC[C@H](OC(=O)C(C)(CO)CO)[C@H](OC)C2)CC(=O)[C@H](C)C=C(C)[C@@H](O)[C@@H](OC)C(=O)[C@H](C)C[C@H](C)C=CC=CC=C1C,0%,.,.,.,.,.
COc1cc(NC(=O)CSc2c3c(nc4ccccc24)CCC3)cc(OC)c1OC,-10%,3%,30%,?,?,0%
O=C(Nc1ccccc1C(F)(F)F)c1cc2ccccn2n1,4%,10µM*,.,.,3%,7.9µM*
Cc1cccc(N=C/C(C(=O)C(F)(F)F)=C(\O)c2ccco2)c1,.,.,.,.,.,6%
CCCCN(CC)CCNC(=O)c1cc2c(-c3ccc(Cl)cc3)nn(C)c2s1,?,16µM*,?,?,?,?
CCCn1c(=O)c2[nH]c(C34CC5CC3C[C@@H](C5)C4)nc2n(CCC)c1=O,-4%,.,.,.,.,.
COc1ccc(-n2ncc3c(NC(C)(C)CO)ncnc32)cc1,i,?,9%,15%,6%,13µM*
SMILES,SKOV3 invasion,p53null 39C tox,S16 F2sN tox,PMP22 txn prim,mTORC1 inh,p53null 32C tox
CCCCc1ccc(NS(=O)(=O)c2ccc(C)c(C(=O)N3CCN(c4cccc(C)c4C)CC3)c2)cc1,14%,.,.,.,.,.
O=C(Nc1nc2c(F)cccc2s1)c1ccc2c(c1)OCCO2,i,?,-24%,?,-2%,4µM*
O=C(CCC1CCCC1)Nc1ccc(OCC(=O)N2CCOCC2)cc1,.,?,.,.,.,14µM*
CCc1ccc(NC(=O)CSc2nc(=O)n(Cc3ccco3)c3c2CCC3)cc1,2%,-15%,-6%,?,-5%,26%
NC(=O)NN=Cc1ccc([N+](=O)[O-])o1,12%,.,.,.,.,.
Cc1ccc(C(=O)CC2(O)C(=O)N(Cc3ccccc3)c3ccccc32)c(C)c1 (configuration not stated),6%,25%,?,-27%,18µM*,34%
COc1cc(Cl)c(C)cc1NC(=O)c1cc2c(s1)-c1c(C)cccc1OC2,-18%,-18%,-5%,?,-9%,-10%
O=C1NC(=O)C(=Cc2ccc(-c3ccc(F)cc3O)o2)S1,-2%,.,.,.,.,.
Cc1ccc(CSc2nnc(-n3c(=O)c(C#N)cc4c(=O)n5cccc(C)c5nc43)s2)cc1,-8%,-20%,3%,?,-3%,0%
Cc1ccccc1OCC(O)Cn1c(=N)n(CCN2CCCCC2)c2ccccc21 (configuration not stated),?,20µM*,?,?,10µM*,-4%
CC(=O)Nc1ccc(NC(=O)c2nc(S(=O)(=O)Cc3ccc(F)cc3)ncc2Cl)cc1,3.2µM*,-28%,3.5µM*,1.9µM*,5.2µM*,-11%
Cc1cccc(Nc2nc(Nc3cccc(C)c3)nc(N3CCOCC3)n2)c1,-15%,2%,-23%,?,1.2µM*,-6%
O=C1NC(=O)C(=Cc2ccc(-c3ccc(F)cc3)o2)S1,-18%,.,.,.,.,.
CCCCN(CCCNC(=O)c1cc(Nc2cccc(SC)c2)nc2ccccc12)Cc1ccccc1,?,5.6µM*,?,?,16µM*,-19%
Cc1ccc(-c2noc(CSc3nnc(C)n3-c3ccc(F)cc3)n2)cc1,i,-11%,-9%,-25%,-6%,-7%
Oc1ccc(NCc2ccc(OCc3ccccc3Cl)cc2)cc1,i,?,?,?,16µM*,?
OCc1ccccc1O[C@@H]1O[C@H](CO)[C@H](O)[C@H](O)[C@H]1O,-9%,.,.,.,.,.
FC(F)(F)c1cccc(N2CCN(c3ncnc4c3nc3n4CCCC3)CC2)c1,3%,-15%,?,13µM*,0%,-7%
